Measurements: the supplement of paper PMC9694430

Assays:
Test in all cases: thermal shift delta Tm vs DMSO control; higher = stronger stabilization (binding)
Settings in all cases: 12.5 µM; protein concentration 2 µM
LOC_OS04G57630-cb004 = test system: LOC_OS04G57630-cb004
Outline: (§1)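 Rice kinase domain constructs were expressed in E. coli, purified, and tested by differential scanning fluorimetry with compound added in DMSO. Each well of a 96-well plate held 19.5 μl of 2 μM kinase in 100 mM potassium phosphate pH 7.5, 150 mM NaCl, 10% glycerol and 5 × SYPRO Orange, and fluorescence was read from 25°C to 95°C at 0.05°C/s. The melting temperature shift is the mean of triplicates, taken against protein with DMSO alone after Boltzmann fitting.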

LOC_OS05G07850-cb002 = test system: LOC_OS05G07850-cb002
Outline: as §1

LOC_OS05G16824-cb004 = test system: LOC_OS05G16824-cb004
Outline: as §1

LOC_OS05G28520-cb001 = test system: LOC_OS05G28520-cb001
Outline: as §1

LOC_OS05G30820-cb001 = test system: LOC_OS05G30820-cb001
Outline: as §1

LOC_OS05G43570-cb004 = test system: LOC_OS05G43570-cb004
Outline: as §1

LOC_OS06G16330-cb003 = test system: LOC_OS06G16330-cb003
Outline: as §1

LOC_OS06G22820-cb001 = test system: T1, LOC_OS06G22820-cb001
T1 sequence (whole entry): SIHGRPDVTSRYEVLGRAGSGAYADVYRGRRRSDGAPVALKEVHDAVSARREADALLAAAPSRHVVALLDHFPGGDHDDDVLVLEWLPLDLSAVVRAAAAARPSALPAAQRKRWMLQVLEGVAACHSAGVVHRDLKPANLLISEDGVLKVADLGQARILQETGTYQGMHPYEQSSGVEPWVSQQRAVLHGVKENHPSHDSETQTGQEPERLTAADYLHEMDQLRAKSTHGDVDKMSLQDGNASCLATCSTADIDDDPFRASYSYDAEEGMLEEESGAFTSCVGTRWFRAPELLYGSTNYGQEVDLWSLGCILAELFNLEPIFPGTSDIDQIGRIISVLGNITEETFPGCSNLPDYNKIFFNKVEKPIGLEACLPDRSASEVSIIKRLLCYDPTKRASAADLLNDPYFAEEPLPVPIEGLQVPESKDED
Outline: as §1

LOC_OS07G06570-cb004 = test system: LOC_OS07G06570-cb004
Outline: as §1

LOC_OS07G07230-cb001 = test system: LOC_OS07G07230-cb001
Outline: as §1

Sequence of LOC_OS06G16330-cb003 (as listed by the source): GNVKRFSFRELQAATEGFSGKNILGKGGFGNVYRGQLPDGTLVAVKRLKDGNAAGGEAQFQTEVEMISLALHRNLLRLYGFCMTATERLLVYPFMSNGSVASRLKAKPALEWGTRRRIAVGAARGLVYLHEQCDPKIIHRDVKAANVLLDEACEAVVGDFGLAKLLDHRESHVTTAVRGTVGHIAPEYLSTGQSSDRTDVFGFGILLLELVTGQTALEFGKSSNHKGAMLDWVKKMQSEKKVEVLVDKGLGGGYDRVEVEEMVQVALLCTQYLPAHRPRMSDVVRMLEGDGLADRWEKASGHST

CN1CCC(COc2cnc(-c3cccc(Cn4nc(-c5cccc(C#N)c5)ccc4=O)c3)nc2)CC1
thermal shift delta Tm (LOC_OS04G57630-cb004): 0.46 °C | thermal shift delta Tm (LOC_OS05G07850-cb002): 0.61 °C | thermal shift delta Tm (LOC_OS05G16824-cb004): -1.27 °C | thermal shift delta Tm (LOC_OS05G28520-cb001): 0.69 °C | thermal shift delta Tm (LOC_OS05G30820-cb001): 0.42 °C | thermal shift delta Tm (LOC_OS05G43570-cb004): 0.46 °C | thermal shift delta Tm (LOC_OS06G16330-cb003): 0.55 °C | thermal shift delta Tm (LOC_OS06G22820-cb001): 0.49 °C | thermal shift delta Tm (LOC_OS07G06570-cb004): 1.28 °C | thermal shift delta Tm (LOC_OS07G07230-cb001): 0.18 °C

COc1ncc(-c2cc(-c3ncc(CN4C[C@@H](C)O[C@@H](C)C4)o3)c3cn[nH]c3c2)cc1NS(C)(=O)=O
thermal shift delta Tm (LOC_OS04G57630-cb004): 0.12 °C | thermal shift delta Tm (LOC_OS05G07850-cb002): 1.71 °C | thermal shift delta Tm (LOC_OS05G16824-cb004): -0.4 °C | thermal shift delta Tm (LOC_OS05G28520-cb001): 0.61 °C | thermal shift delta Tm (LOC_OS05G30820-cb001): 0.21 °C | thermal shift delta Tm (LOC_OS05G43570-cb004): 0.39 °C | thermal shift delta Tm (LOC_OS06G16330-cb003): -0.32 °C | thermal shift delta Tm (LOC_OS06G22820-cb001): 0.44 °C | thermal shift delta Tm (LOC_OS07G06570-cb004): 0.86 °C | thermal shift delta Tm (LOC_OS07G07230-cb001): 0.19 °C

CCn1c(-c2nonc2N)nc2cnc(Oc3cccc(NC(=O)c4ccc(OCCN5CCOCC5)cc4)c3)cc21
thermal shift delta Tm (LOC_OS04G57630-cb004): 0.7 °C | thermal shift delta Tm (LOC_OS05G07850-cb002): 1.97 °C | thermal shift delta Tm (LOC_OS05G16824-cb004): -1.49 °C | thermal shift delta Tm (LOC_OS05G28520-cb001): 1.05 °C | thermal shift delta Tm (LOC_OS05G30820-cb001): 0.73 °C | thermal shift delta Tm (LOC_OS05G43570-cb004): 0.77 °C | thermal shift delta Tm (LOC_OS06G16330-cb003): -0.54 °C | thermal shift delta Tm (LOC_OS06G22820-cb001): 0.79 °C | thermal shift delta Tm (LOC_OS07G06570-cb004): 0.87 °C | thermal shift delta Tm (LOC_OS07G07230-cb001): 0.15 °C

CNC(=O)c1cc(Oc2ccc(NC(=O)Nc3ccc(Cl)c(C(F)(F)F)c3)cc2)ccn1 [Sorafenib]
thermal shift delta Tm (LOC_OS04G57630-cb004): 2.09 °C | thermal shift delta Tm (LOC_OS05G07850-cb002): 9.44 °C | thermal shift delta Tm (LOC_OS05G16824-cb004): 1.37 °C | thermal shift delta Tm (LOC_OS05G28520-cb001): -0.04 °C | thermal shift delta Tm (LOC_OS05G30820-cb001): 0.65 °C | thermal shift delta Tm (LOC_OS05G43570-cb004): 1.2 °C | thermal shift delta Tm (LOC_OS06G16330-cb003): 2.66 °C | thermal shift delta Tm (LOC_OS06G22820-cb001): 1.5 °C | thermal shift delta Tm (LOC_OS07G06570-cb004): 1 °C | thermal shift delta Tm (LOC_OS07G07230-cb001): -0.34 °C

COc1cc(Nc2ncc3c(n2)-c2ccc(Cl)cc2C(c2c(F)cccc2OC)=NC3)ccc1C(=O)O [Alisertib (MLN8237)]
thermal shift delta Tm (LOC_OS04G57630-cb004): -0.1 °C | thermal shift delta Tm (LOC_OS05G07850-cb002): 10.3 °C | thermal shift delta Tm (LOC_OS05G16824-cb004): 5.74 °C | thermal shift delta Tm (LOC_OS05G28520-cb001): 0.02 °C | thermal shift delta Tm (LOC_OS05G30820-cb001): 0.19 °C | thermal shift delta Tm (LOC_OS05G43570-cb004): 0.06 °C | thermal shift delta Tm (LOC_OS06G16330-cb003): 2.21 °C | thermal shift delta Tm (LOC_OS06G22820-cb001): 0.35 °C | thermal shift delta Tm (LOC_OS07G06570-cb004): 0.77 °C | thermal shift delta Tm (LOC_OS07G07230-cb001): 0.11 °C

C=CC(=O)Nc1cccc(Sc2nc(Nc3ccc(N4CCN(C)CC4)cc3)ncc2Cl)c1
thermal shift delta Tm (LOC_OS04G57630-cb004): 4.52 °C | thermal shift delta Tm (LOC_OS05G07850-cb002): 11.5 °C | thermal shift delta Tm (LOC_OS05G16824-cb004): 7.67 °C | thermal shift delta Tm (LOC_OS05G28520-cb001): 7.81 °C | thermal shift delta Tm (LOC_OS05G30820-cb001): 2.25 °C | thermal shift delta Tm (LOC_OS05G43570-cb004): 0.95 °C | thermal shift delta Tm (LOC_OS06G16330-cb003): 5.61 °C | thermal shift delta Tm (LOC_OS06G22820-cb001): -0.33 °C | thermal shift delta Tm (LOC_OS07G06570-cb004): 0.28 °C | thermal shift delta Tm (LOC_OS07G07230-cb001): 0.95 °C

O=C(O)c1ccc(Nc2ncc3c(n2)-c2ccc(Cl)cc2C(c2c(F)cccc2F)=NC3)cc1
thermal shift delta Tm (LOC_OS04G57630-cb004): -0.29 °C | thermal shift delta Tm (LOC_OS05G07850-cb002): 4.66 °C | thermal shift delta Tm (LOC_OS05G16824-cb004): -1.88 °C | thermal shift delta Tm (LOC_OS05G28520-cb001): 0.62 °C | thermal shift delta Tm (LOC_OS05G30820-cb001): 0.22 °C | thermal shift delta Tm (LOC_OS05G43570-cb004): 0.24 °C | thermal shift delta Tm (LOC_OS06G16330-cb003): -0.12 °C | thermal shift delta Tm (LOC_OS06G22820-cb001): 0.97 °C | thermal shift delta Tm (LOC_OS07G06570-cb004): 0.4 °C | thermal shift delta Tm (LOC_OS07G07230-cb001): 0.33 °C

CC(C)N(CCC(=O)c1ccc2ccccc2c1)Cc1ccccc1
thermal shift delta Tm (LOC_OS04G57630-cb004): 0.41 °C | thermal shift delta Tm (LOC_OS05G07850-cb002): 4.18 °C | thermal shift delta Tm (LOC_OS05G16824-cb004): -2.65 °C | thermal shift delta Tm (LOC_OS05G28520-cb001): -0.95 °C | thermal shift delta Tm (LOC_OS05G30820-cb001): -1.16 °C | thermal shift delta Tm (LOC_OS05G43570-cb004): -0.34 °C | thermal shift delta Tm (LOC_OS06G16330-cb003): -1.31 °C | thermal shift delta Tm (LOC_OS06G22820-cb001): -1.34 °C | thermal shift delta Tm (LOC_OS07G06570-cb004): 0.13 °C | thermal shift delta Tm (LOC_OS07G07230-cb001): 0.23 °C
